12-LOX inh – Primary qHTS assay for inhibitors of human arachidonate 12S-lipoxygenase (ALOX12): Round 2; AID 1671190, 2021; Potency, µM (doses to about 108 µM), for inactives: at the top dose activity change, negative = inhibition, usual class: inhibitors; Polyunsaturated fatty acid lipoxygenase ALOX12 (Homo sapiens), P18054; purified 12hLO, xylenol orange hydroperoxide absorbance; 1.1% of 580,000 active; note: potency is the fitted concentration of half-maximal effect; % is set by controls: 0 for no effect and ±100 for the full control effect
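Purified human 12hLO at 150 nM in 25 mM Hepes, 0.01% Triton X-100, pH 7.0, preincubated 15 min at room temperature with compound. Reaction started with 40 uM arachidonic acid, 30 min at room temperature. Hydroperoxide measured by Fe-xylenol orange, 573/405 nm absorbance ratio.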
Nrf2 inh – Nrf2 qHTS screen for inhibitors | A549 ARE-Fluc reporter, luciferase luminescence, 18-24 h | Potency, µM (series often up to 46 µM), for the others: at the highest dose activity change, negative = inhibition, usual class: inhibitors | 2.1% of 360,000 active; note: potency is the fitted concentration of half-maximal effect; % is set by controls: 0 for no effect and ±100 for the full control effect; nearly all actives have a fitted effect of over 60% in size
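Cells were seeded and rested 2 h, then exposed to compounds for 18-24 h. CellTiter-Fluor was read first as a viability measure. BugLite was added 15 min before the final luminescent read of ARE-luciferase activity in A549 cells.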
LDHA block – qHTS assay for inhibitors of human lactate dehydrogenase; L-lactate dehydrogenase A chain (Homo sapiens), P00338; 0.15% of 480,000 active; purified LDHA, NADH/diaphorase-resazurin fluorescence; stronger effect = lower value; activity change, % (values are at about 110 or 230 µM); in the data active = activity change below about -30%; inconclusive = mostly about -25% to -30%;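 note: plate controls were DMSO wells for no effect and wells without enzyme for full effect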
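Human LDH5 (2 nM) was incubated with 0.06 mM NADH and 0.2 mM pyruvate for 5 min at room temperature in Tris pH 7.4. Remaining NADH was coupled through diaphorase/resazurin, and resorufin fluorescence was read at 0 and 20 min.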
ERG-DNA inh – qHTS for Small Molecule Inhibitors of the ERG Ets/DNA interaction. fluorescence polarization, His-ERG Ets domain / labelled DNA. Potency, µM (doses to about 76.9 µM), for the others: at the highest dose FP activity, negative = inhibition, most hits filed as inhibitors. 0.028% of 370,000 active. AID 624246, 2012; active = well fitted inhibition curve with a large enough effect in the polarisation, with a control signal flat; inconclusive = small, poorly fitted or top-dose-only effect, or effect the other way, or a change in a side signal; inactive = no such curve, though single readings can be large or run the other way; the % refers to the polarisation;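 note: polarization taken with two DNA probes labelled with fluorescein and Texas red; potency is the fitted concentration of half-maximal effect; % of control where 0% means no effect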
Target sequence (P11308 whole entry, looked up, the tested form may be a part): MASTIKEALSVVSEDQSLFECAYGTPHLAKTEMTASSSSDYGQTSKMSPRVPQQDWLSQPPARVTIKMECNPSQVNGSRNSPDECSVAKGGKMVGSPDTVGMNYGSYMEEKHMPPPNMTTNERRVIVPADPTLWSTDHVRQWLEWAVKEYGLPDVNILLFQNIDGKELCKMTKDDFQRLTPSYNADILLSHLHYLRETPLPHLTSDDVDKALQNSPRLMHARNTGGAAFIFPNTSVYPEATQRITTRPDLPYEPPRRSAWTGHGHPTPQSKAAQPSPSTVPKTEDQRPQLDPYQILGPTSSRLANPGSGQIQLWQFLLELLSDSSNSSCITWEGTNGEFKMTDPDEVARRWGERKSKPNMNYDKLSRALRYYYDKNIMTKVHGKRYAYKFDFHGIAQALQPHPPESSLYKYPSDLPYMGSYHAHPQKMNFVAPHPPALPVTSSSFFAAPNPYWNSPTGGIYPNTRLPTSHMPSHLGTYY
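His-tagged ERG Ets domain (1 uM in the protein solution; 300mM KCl, 50mM Tris-HCl, 1mM EDTA, 1mM DTT, pH 7.5) received compound, then a probe mix of 5 nM fluorescein-DNA and 100nM Texas-615-DNA. Fluorescence polarization was read for both dyes.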
A549 tox-1 – Nrf2 qHTS screen for inhibitors: counterscreen for cytotoxicity | A549 ARE-Fluc cells, CellTiter-Fluor viability, 18-24 h | 0.16% of 390,000 active | AID 504648, 2011 | Potency, µM (series often up to 46 µM), for the others: at the top dose activity change, negative = cytotoxicity, actives largely listed as inhibitors; note: potency is the fitted concentration of half-maximal effect; % is set by controls: 0 for no effect and ±100 for the full control effect
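A549 ARE-Fluc cells in 5% FBS OPTI-MEM, 5000 cells/well, rested 2 h then exposed to compounds in concentration-response for 18-24 h at 37 °C. Viability by CellTiter-Fluor fluorescence (Ex 405/Em 525) after 30 min; luciferase luminescence (BugLite, 15 min, RT) read afterwards.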
Nrf2 activator – qHTS of Nrf2 Activators; AID 624171, 2012; Potency, µM (titrated, usually from 46.1 µM), inactives show at the highest dose activation, hits mostly activators; AREc32 ARE-luciferase reporter (MCF7-derived line), luminescence, 24 h; 0.31% of 410,000 active; note: potency is the fitted concentration of half-maximal effect; % of control where 0% means no effect; nearly all actives have a fitted effect of over 65% in size
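Luciferase luminescence (Steady-Glo, 30 min at room temperature) served as the read-out of ARE activation in AREc32 cells treated with compounds for 24 hr at 37 deg C.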
FLuc counter 3 – Nrf2 qHTS screen for inhibitors: Purified Fluc Biochemical Counterscreen for Hit Validation; shares compounds with Nrf2 inh; purified firefly luciferase, luminescence inhibition; Potency, µM (series often up to 57.5 µM), for the others: at the highest dose activity change, negative = inhibition, hits mostly inhibitors; 4% of 1,400 active; AID 720522, 2013; note: potency is the fitted concentration of half-maximal effect; % is set by controls: 0 for no effect and ±100 for the full control effect; nearly all actives have a fitted effect of over 65% in size
A549 tox-2 – Nrf2 qHTS screen for inhibitors: A549 ARE-Fluc Cytotoxicity Counterscreen for Hit Validation. shares compounds with Nrf2 inh. A549 ARE-Fluc cells, cytotoxicity counterscreen. Potency, µM (titrated, usually from 46.1 µM), inactives show at the top dose activity change, negative = cytotoxicity, actives largely listed as inhibitors. 2% of 1,400 active. AID 720523, 2013;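 note: potency is the fitted concentration of half-maximal effect; cells exposed to compounds for 18 to 24 hours; % is set by controls: 0 for no effect and ±100 for the full control effect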
Nrf2 ARE inh – Nrf2 qHTS screen for inhibitors: Nrf2 A549 ARE-Fluc Confirmation Assay for Hit Validation; A549 ARE-firefly luciferase reporter, luminescence; AID 720524, 2013; shares compounds with Nrf2 inh; 74% of 1,400 active; Potency, µM (titrated, usually from 46.1 µM), for inactives: at the highest dose activity change, negative = inhibition, usual class: inhibitors; note: potency is the fitted concentration of half-maximal effect; % is set by controls: 0 for no effect and ±100 for the full control effect; nearly all actives have a fitted effect of over 65% in size
The depositor's hits bear a star; [ ] = another dose, or the depositor's remark. The list is not random: actives were taken first. Their share in the collection is about 2.7%. Unless noted, calls come from the whole dose curve; as a rule, active = well fitted curve in the direction sought with a large enough effect; inconclusive = small, poorly fitted or top-dose-only effect, or another doubt; inactive = no such curve, though single readings can be large; an effect the other way counts as inactive or inconclusive.

Results for Cc1cccc(C)c1NC(=O)CN1C(=O)S/C(=C\c2cccn2-c2cccc(C(=O)O)c2)C1=O ?
12-LOX inh: -26%; Nrf2 inh: 9%; LDHA block: -1; ERG-DNA inh: 18%; A549 tox-1: -19%; Nrf2 activator: 0%

Results for COC(=O)c1c(C)oc2ccc(N(C(=O)c3ccncc3)S(=O)(=O)c3c(C)cc(C)cc3C)cc12 ?
12-LOX inh: -7%; Nrf2 inh: 4.1µM*; LDHA block: -4; ERG-DNA inh: -4%; A549 tox-1: -3%; Nrf2 activator: 0%; FLuc counter 3: 1%; A549 tox-2: -8%; Nrf2 ARE inh: 5.8µM*

What do the screens show for `COCCN(Cc1ccc(F)cc1)Cc1cc(=O)n2c3c(sc2n1)CCCC3`?
12-LOX inh: -5%; LDHA block: 2

Results for CCCCNC(=O)Cc1c(C)nc2nc(N)nn2c1C ?
12-LOX inh: 11%; LDHA block: 1

What do the screens show for `CC(=O)N1c2ccc(S(=O)(=O)N3CCC(C(=O)Nc4cccc(C(F)(F)F)c4)CC3)cc2CC1C` (configuration not stated)?
12-LOX inh: -1%; Nrf2 inh: 4.6µM*; LDHA block: -2; ERG-DNA inh: 11%; A549 tox-1: -16%; Nrf2 activator: 1%; FLuc counter 3: 2%; A549 tox-2: -11%; Nrf2 ARE inh: 12µM*

Results for CCOc1ccc(N(CC)S(=O)(=O)N2CCCC(C(=O)NCCc3ccc(OC)cc3)C2)cc1 (configuration not stated) ?
12-LOX inh: 2%; Nrf2 inh: inconclusive; LDHA block: -4; ERG-DNA inh: -6%; A549 tox-1: 0%; Nrf2 activator: 4%

What do the screens show for `N#Cc1c(-c2ccccc2)cc(-c2cccs2)nc1SCS(=O)Cc1ccc(Cl)cc1` (configuration not stated)?
12-LOX inh: inconclusive; LDHA block: -6

How did COc1ccc(CN(C)C(=O)c2ccc(COc3ccccc3)cc2)c(OC)c1 do in these assays?
12-LOX inh: -14%; Nrf2 inh: inconclusive; LDHA block: 3; ERG-DNA inh: 7%; A549 tox-1: -4%; Nrf2 activator: 0%

What do the screens show for `O=C(N/N=C\c1c(O)ccc2ccccc12)c1ccc(O)cc1`?
12-LOX inh: inconclusive; Nrf2 inh: -20%; LDHA block: 5; ERG-DNA inh: 13%; A549 tox-1: -15%; Nrf2 activator: -1%

How did CC(C)c1ccc(C(=O)NC(=S)NCCCO)cc1 do in these assays?
12-LOX inh: inconclusive; LDHA block: 3

How did O=C(Nc1ccc(S(=O)(=O)N2CCCC2)cc1)c1ccc(CN2CCc3ccccc3C2)cc1 do in these assays?
12-LOX inh: 0%; Nrf2 inh: 1.5µM*; LDHA block: -4; ERG-DNA inh: -24%; A549 tox-1: -7%; Nrf2 activator: 5%; FLuc counter 3: 0%; A549 tox-2: -16%; Nrf2 ARE inh: 1.6µM*

What do the screens show for `Cc1noc(C)c1CSCC(=O)Nc1nc(-c2ccc(F)c(F)c2)cs1`?
12-LOX inh: inconclusive; Nrf2 inh: 9.2µM*; LDHA block: -5; ERG-DNA inh: 19%; A549 tox-1: inconclusive; Nrf2 activator: -2%; FLuc counter 3: -13%; A549 tox-2: -18%; Nrf2 ARE inh: 13µM*

How did O=C(Nc1ncnc2c1C(c1ccccc1)c1c(ccc3ccccc13)O2)c1ccccc1 (configuration not stated) do in these assays?
12-LOX inh: 26%; Nrf2 inh: inconclusive; LDHA block: -4; A549 tox-1: inconclusive; Nrf2 activator: 8%

Results for CN(C)c1ccc(/C=C/c2cccc3cc4ccccc4nc23)cc1 ?
LDHA block: -4; FLuc counter 3: 19µM*; A549 tox-2: inconclusive; Nrf2 ARE inh: 1.6µM*

What do the screens show for `O=C(Nc1ccc(-c2nc3ccccc3s2)cc1)c1cc(-n2cnnc2)ccc1Cl`?
12-LOX inh: 2%; Nrf2 inh: 2.3µM*; LDHA block: -10; A549 tox-1: inconclusive; Nrf2 activator: 3%; FLuc counter 3: inconclusive; A549 tox-2: -13%; Nrf2 ARE inh: 7.3µM*

What do the screens show for `COC(=O)c1ccc2c(c1O)C(=O)c1ccccc1C2=O`?
12-LOX inh: 6%; Nrf2 inh: 3.3µM*; LDHA block: 14; ERG-DNA inh: 1%; A549 tox-1: inconclusive; Nrf2 activator: 2%; FLuc counter 3: 11µM*; A549 tox-2: 3.7µM*; Nrf2 ARE inh: 3.7µM*

Results for CC(=O)c1cccc(NS(=O)(=O)c2ccc(C(=O)Nc3ccccc3)cc2)c1 ?
12-LOX inh: -20%; Nrf2 inh: 7.3µM*; LDHA block: -5; ERG-DNA inh: -2%; A549 tox-1: -4%; Nrf2 activator: -1%; FLuc counter 3: -10%; A549 tox-2: -11%; Nrf2 ARE inh: 4.1µM*

Results for CC(=O)NCCc1nc2ccccc2n1CCCCOc1ccc(Cl)cc1 ?
12-LOX inh: -7%; Nrf2 inh: inconclusive; LDHA block: 2; ERG-DNA inh: 12%; A549 tox-1: 2%; Nrf2 activator: 7%

How did COc1ccc(NC(=O)CN2CCCN(S(=O)(=O)c3ccc(F)cc3)CC2)c(OC)c1 do in these assays?
12-LOX inh: 21%; Nrf2 inh: inconclusive; LDHA block: -7; ERG-DNA inh: -6%; A549 tox-1: -4%; Nrf2 activator: -1%
